Laboratory results: PubChem BioAssay AID1851 (National Center for Advancing Translational Sciences (NCATS), 2009)
The whole screen tested about 16,000 compounds, of which about 4,000 (25%) were called active. Inconclusive results (about 26%) are left out. Calls come from the whole dose curve; as a rule, active = well fitted curve in the direction sought with a large enough effect; inconclusive = small, poorly fitted or top-dose-only effect, or effect the other way; inactive = no such curve, though single readings can be large or run the other way. Not all results are given here.

Molecular target: Cytochrome P450 2C9 (Homo sapiens) (UniProt P11712)
Assay: Cytochrome panel assay with activity outcomes
Conditions: recombinant CYP, pro-luciferin dealkylation, luminescence, p450-cyp2c9; series mostly up to 57.1 µM
% is set by controls: 0 for no effect and ±100 for the full control effect.

Sequence of Cytochrome P450 2C9 (Homo sapiens) (P11712 whole entry, looked up): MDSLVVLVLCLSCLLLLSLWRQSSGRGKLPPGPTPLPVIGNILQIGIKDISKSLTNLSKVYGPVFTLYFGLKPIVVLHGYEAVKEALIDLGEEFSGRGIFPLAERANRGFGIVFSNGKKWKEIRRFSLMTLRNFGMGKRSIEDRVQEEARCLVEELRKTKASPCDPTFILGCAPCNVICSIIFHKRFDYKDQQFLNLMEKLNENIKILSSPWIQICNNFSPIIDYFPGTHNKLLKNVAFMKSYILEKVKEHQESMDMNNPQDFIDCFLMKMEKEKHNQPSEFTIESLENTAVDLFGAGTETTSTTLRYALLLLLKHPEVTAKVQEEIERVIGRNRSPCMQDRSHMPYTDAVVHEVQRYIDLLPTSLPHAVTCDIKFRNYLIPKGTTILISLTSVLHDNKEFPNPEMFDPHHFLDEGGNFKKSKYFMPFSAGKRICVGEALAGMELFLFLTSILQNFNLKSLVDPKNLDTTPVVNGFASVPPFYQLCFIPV

AC50, active:
CC(C)c1ccc(OCc2ccc(C(=O)N3CCN(c4ccccn4)CC3)cc2)cc1 3.16 µM, Cc1cccc(NC(=O)CCS(=O)(=O)c2cccc3nsnc23)c1C 15.8 µM, Cc1ccccc1NS(=O)(=O)c1cc(C(=O)Nc2cccc(N(C)S(C)(=O)=O)c2)ccc1C 0.794 µM, Cc1ccc(-n2ccc(=O)c(-c3ccnc(SCc4cccc(Cl)c4)n3)n2)cc1 3.16 µM, O=[N+]([O-])c1ccc(N2CCCCC2)c(Cl)c1N1CCCCC1 2.24 µM, O=C(CCc1ccccc1)NNC(=S)NC(=O)c1ccccc1 15.8 µM, CSc1nc2n(n1)C(c1cc(Br)ccc1F)C(C(=O)N(C)C)=C(C)N2 (stereo not drawn) 22.4 µM, Oc1cccc(-c2nc3c4c(ncn3n2)-c2ccccc2CC42CCCC2)c1 7.08 µM, CCOC(=O)CC(=O)CSc1nc(-c2cccnc2)cc(C)c1C#N 1.26 µM, Cc1ccc(C(=O)Nc2ccc(Cc3ccncc3)cc2)cc1[N+](=O)[O-] 0.631 µM, COC(=O)[C@@]1(Cc2ccc(F)cc2)[C@H]2c3cc(C(=O)N4CCCC4)n(Cc4ccc(C)c(F)c4F)c3C[C@H]2CN1C(=O)c1ccccc1 10 µM, CCc1cccc2c(-c3ccccc3)c3c(nc12)OCC3 12.6 µM, COc1cc(C(=O)NC(=S)Nc2cccc(-c3cc4ccccc4oc3=O)c2)cc(OC)c1OC 3.55 µM, Cc1noc(C)c1C(=O)OCC(=O)NC(c1ccccc1)c1ccccc1 11.2 µM, CNc1cc(NS(=O)(=O)c2ccc(N)cc2)nc(NC)n1 2 µM, COc1ccc(OC)c2[nH]c(=O)c(CCNC(=O)c3ccc(S(=O)(=O)N4CCCC4)cc3)cc12 11.2 µM, COc1ccc(-c2cnnn2-c2ccc(NC(=O)c3ccco3)cc2)cc1OC 2.24 µM, C=CCn1c(SCC(=O)Nc2c(C)n(C)n(-c3ccccc3)c2=O)nc2sc(C)c(-c3ccccc3)c2c1=O 14.1 µM, COc1ccc2c(Cl)c(C(=O)NCCCn3ccnc3)sc2c1Cl 0.891 µM, CCn1c2ccccc2c2cc(N=C3SC(CC(=O)Nc4ccccc4)C(=O)N3C)ccc21 (stereo not drawn) 0.126 µM, Cc1nc(N2CCOCC2)nc(N2CCN(c3ccccc3)CC2)c1[N+](=O)[O-] 3.16 µM, Clc1ccc(CSCCc2ccncc2)cc1Cl 0.0794 µM, CNC(=O)[C@H](C)[C@H]1C[C@]1(C)[C@H](NC(=O)OCc1ccccc1)c1ccccc1 10 µM, O=C(Cc1ccc(Br)cc1)Nc1ccccc1Sc1ccccc1 2.82 µM, COCCOC(=O)C1=C(C)NC(=O)N(C(C)=O)C1c1ccc(Cl)cc1 (stereo not drawn) 4.47 µM, Cn1c(=O)c2[nH]c(SCc3ccccn3)nc2n(C)c1=S 3.16 µM, COc1ccc2nc3c(c([Si](C)(C)C(C)(C)C)c2c1)Cn1c-3cccc1=O 12.6 µM, COc1ccc2[nH]cc(CCNc3ncncc3-c3ccc(C(=O)N(C)C)cc3)c2c1 0.398 µM, COc1ccc2c(c1)-c1ccccc1S(=O)(=O)N2C 14.1 µM, C=C(C)c1cccc(C(C)(C)NC(=O)Nc2cc(C)ccc2OC)c1 10 µM, Cc1[nH]c2c(C)cccc2c1CCNC(=O)c1ccc2c(c1[N+](=O)[O-])C(=O)c1ccccc1C2=O 1.12 µM, CCc1c(C)nc2ncnn2c1NCCc1ccc(OC)cc1 1.58 µM, COc1ccc(/C=N/n2c(-c3cccs3)n[nH]c2=S)cc1 2.24 µM, Cc1ccc2nc(SCC(=O)c3ccc4c(c3)OCO4)[nH]c2c1 5.01 µM, CCC/C=C(\CCC)C(NS(=O)(=O)c1ccc(Cl)cc1)c1ccccc1 (stereo not drawn) 2.51 µM, Cc1c(NC(=O)C(Sc2ccccc2)c2ccccc2)cccc1[N+](=O)[O-] (stereo not drawn) 0.251 µM

AC50, inactive:
CC(/C=C/c1ccco1)=N/NC(=O)c1ccccc1Cl, C=C[C@H](N)CCC(=O)O, CCN1CCN(C(=O)N[C@H](C(=O)N[C@@H]2C(=O)N3[C@@H]2SC(C)(C)[C@@H]3C(=O)O)c2ccccc2)C(=O)C1=O, Cc1ccccc1OC/C(O)=C(\C#N)c1nc2ccccc2[nH]1, CC(C)NC[C@@H](O)COc1cccc2ccccc12, N[C@H](C(=O)O)c1cccc(O)c1, CS(=O)(=O)c1cnc2c(-c3ccc(F)cc3)cnn2c1N, CCc1ccc(OCC(=O)NNC(=O)CSc2ncnc3sc(C)c(C)c23)cc1, CC(C)(C)c1cc2cccnc2n1Cc1ccccc1, CC1CC(=O)c2cnc(N)nc2C1 (stereo not drawn), COc1ccccc1-c1cc(C(F)(F)F)nc(S(=O)(=O)CCCC(=O)NC(C)C)n1, CCOc1cc(/C=N/NC(=O)CN2CCCCC2)ccc1OCc1ccccc1, N#CCCn1c(=O)cnc2cnc(OCc3ccccc3)nc21, Cn1cc(-c2nc3cncnc3n(Cc3ccc(F)cc3)c2=O)c2ccccc21, O=C(c1cc(C(F)(F)F)cc(C(F)(F)F)c1)N1CCC2(CC1)CN(c1ccccc1)C2, COc1cccc(-c2cc(C(F)(F)F)n3ncc(S(=O)(=O)c4ccccc4)c3n2)c1, O=C1C(Cc2ccccc2)NC(=S)N1c1ccccc1 (stereo not drawn), CC1(C)OC(C(N)=O)C(C(N)=O)O1 (stereo not drawn), CCOc1ccc(N2C(=O)/C(=C/c3cccs3)N(CC(=O)OC)C2=S)cc1, CCC(C)NS(=O)(=O)c1ccc(NC(=O)CCC2CCCCC2)cc1 (stereo not drawn), COc1cc2c(cc1OC)-c1cc3ccc(OC)c(OC)c3c[n+]1CC2, O=C(O)/C=C\c1cnc[nH]1, Cc1ccc(-c2ccc(CCC(=O)O)o2)cc1, Cc1ccc(C)c(NC(=O)c2ncn[nH]2)c1, COc1cc(OC)c(OC)cc1C=NCC1(c2ccccc2)CCCC1, Cc1nc(-c2cccc(NC(=O)c3cc4cc(Br)ccc4oc3=O)c2)cs1, COc1cc2c(cc1OC)[C@H](c1ccccc1)CN(C)CC2, CCCS(=O)(=O)N1CCCC(C(=O)NCCCN2CCN(c3ccc(F)cc3)CC2)C1 (stereo not drawn), Cc1cccc(NC(=O)CSc2nnnn2C)n1, CCCN(CCC)C(=O)[C@@H](CCC(=O)O)NC(=O)c1ccccc1, Cc1cc(NC(=O)c2cc(C(C)C)on2)no1, CC1(C)NC(=O)N(c2ccc([N+](=O)[O-])c(C(F)(F)F)c2)C1=O, CCn1cc(-c2nnnn2-c2ccc(Cl)cc2)c(=O)c2ccccc21, O=C(Nc1ccccc1)N1CCC2(CCNCC2)CC1, c1ccc2cc(C3=NCCN3)ncc2c1, COc1cccc(OC)c1OCCCCN1CCCC1, CCC/C=C(\CCC)C(NC(=O)c1ccc(-c2ccccc2)cc1)c1ccc(C(=O)OC)cc1 (stereo not drawn), C[C@@H]1CCN=C(N)S1

activity, negative = inhibition, inactive:
COc1cc2nc(N3CCN(C(=O)c4ccco4)CC3)nc(N)c2cc1OC 15.7% [at 25.6 µM], COc1ccccc1-c1cc(NCc2cccs2)ncn1 17.3% [at 2.29 µM], CO[C@@H]1COC(=O)[C@H]2CCCN2C(=O)[C@@H](C)COC(=O)CCC[C@H]1C 1.93% [at 11.4 µM], c1ccc(Nc2ncnc3ccc(-c4cccnc4)cc23)cc1 5.26% [at 2.29 µM], C[C@]1(O)CC[C@H]2[C@H]3CC=C4N5CCN=C5CC[C@@]4(C)[C@H]3CC[C@@]21C -4.16% [at 11.4 µM], CC(=O)NCCNc1nc(-c2cccc(NS(C)(=O)=O)c2)nc2ccccc12 -9.35% [at 2.29 µM], N#Cc1ccccc1-c1ccc2ncnc(N3CCNCC3)c2c1 26.5% [at 2.29 µM], Cn1c(-c2ccc3c(c2)OCO3)cc(=O)c2ccccc21 -26.8% [at 25.6 µM], Oc1c(Br)cc(Br)cc1CN(Cc1cc(Br)cc(Br)c1O)C1CCCCC1 -21.2% [at 11.4 µM], CN(C)Cc1ccccc1-c1nc(NCc2cccs2)c2ccccc2n1 5.46% [at 2.29 µM], COc1ccc(COC(=O)N/N=C2/C[C@@H](O)[C@@H](O)[C@@H]3[C@H]4C(=O)N(c5ccc(F)cc5F)C(=O)[C@@H]4CC[C@H]23)cc1 -4.97% [at 11.4 µM], COc1ccc(CNc2ncncc2-c2ccc(N(C)C)cc2)c(OC)c1 -16.8% [at 2.29 µM], Cc1noc(C)c1-c1ccc2ncnc(NC3CCNCC3)c2c1 14.5% [at 2.29 µM], COc1cccc([C@H](O)Cn2cc(-c3ccc(CON=C(C)C)cc3)nn2)c1 -13.3% [at 11.4 µM], CC(C)=CCC/C(C)=C/CO/N=C1/C[C@@H](O)[C@@H](O)[C@@H]2[C@H]3C(=O)N(c4ccc(F)cc4F)C(=O)[C@@H]3CC[C@H]12 18.9% [at 11.4 µM], CN(Cc1ccco1)c1nc(-c2ccoc2)nc2ccccc12 -3.83% [at 2.29 µM], Cc1ccccc1-c1cc(NCCN2CCOCC2)ncn1 18.6% [at 2.29 µM], O=C(O)c1ccc(C(=O)O)c(C(=O)O)c1.[NH-][C@@H]1CCCC[C@@H]1[NH-].[Pt] 0.225% [at 11.4 µM], O=C(Nc1ccc2oc(=O)c(C(=O)O)cc2c1)Oc1ccccc1 -10.6% [at 11.4 µM]
